Bioassay records from PubChem BioAssay.
Tb PYK inh – blocks Trypanosoma brucei pyruvate kinase | Q57TT1 | TbPYK enzyme, Kinase-Glo Plus ATP luminescence, 45 min | Potency, µM (doses to about 76.8 µM), inactives show at the top dose activity, negative = inhibition, usual class: inhibitors | hit rate 0.12% among 410,000; further: potency means the concentration at half of the fitted maximal effect; on the % scale 0 is the no-effect control and ±100 the full control effect; nearly all actives have a fitted effect of over 50% in size
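Readout: single end-point luminescence (Kinase-Glo Plus, 10 min). Reaction conditions were TbPYK/substrate plus 130 uM ADP, 45 min at RT, pH 7.2 TEA buffer. No-enzyme wells served as controls, and data were normalized before concentration-response fitting.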
Sm TGR inh – blocks Schistosoma mansoni thioredoxin glutathione reductase. purified TGR, DTNB reduction, TNB absorbance 405 nm. Q962Y6. hit rate 3% among 360,000. AID 485364. Potency, µM (highest dose often 114 µM), for the others: at the highest dose activity change, negative = inhibition, usual class: inhibitors; further: potency means the concentration at half of the fitted maximal effect; on the % scale 0 is the no-effect control and ±100 the full control effect; nearly all actives have a fitted effect of over 60% in size
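First, TGR (20 nM dispensed) and NADPH were mixed with compound. Second, a 15 min room-temperature incubation followed. Third, further NADPH and then DTNB were added to start the reaction. Finally, TNB absorbance was monitored kinetically.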
FBPA Giardia inh – inhibitors of Giardia lamblia fructose-1,6-bisphosphate aldolase; A8B2U2; purified Giardia FBPA; Potency, µM (highest dose often 59.6 µM), inactives show at the top dose activity, negative = inhibition, actives largely listed as inhibitors; hit rate 0.71% among 290,000; AID 2451; further: potency means the concentration at half of the fitted maximal effect; on the % scale 0 is the no-effect control and ±100 the full control effect; nearly all actives have a fitted effect of over 55% in size
Target sequence (A8B2U2 whole entry, looked up): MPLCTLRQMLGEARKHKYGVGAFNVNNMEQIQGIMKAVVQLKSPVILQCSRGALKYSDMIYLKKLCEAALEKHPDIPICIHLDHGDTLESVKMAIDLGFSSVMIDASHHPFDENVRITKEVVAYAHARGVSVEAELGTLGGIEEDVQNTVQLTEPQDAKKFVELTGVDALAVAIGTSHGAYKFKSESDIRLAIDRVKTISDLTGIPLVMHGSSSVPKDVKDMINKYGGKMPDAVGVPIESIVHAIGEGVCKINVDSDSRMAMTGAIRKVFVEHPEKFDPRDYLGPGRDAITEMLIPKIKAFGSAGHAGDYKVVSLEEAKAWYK
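40 nM FBPA preincubated 10 min at RT with compound (up to 57.5 uM final), then substrate plus GAPDH/TPI/NAD/arsenate coupling and diaphorase/resazurin added. Fluorescence read after 20 min at RT, 525/598 nm.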
CHX counter – counter-screen hit for Shiga toxin inhibitors, cycloheximide. cell reporter, cycloheximide protein synthesis inhibition counterscreen. max response, %. hit rate 12% among 300,000. AID 2314; in the data active means max response mostly above about 13%, no sharp cut-off; inactive means mostly below about 14%; further: read at 38.3 µM for the half of the compounds with a filed dose; 0% is about no effect
Shiga toxin inh – inhibitors of Shiga toxin in Vero cells; Vero cells, Shiga toxin protein synthesis inhibition reporter; inhibition, % at 38.7 µM; hit rate 9.2% among 290,000; in the data active means inhibition mostly above about 28%, no sharp cut-off; inactive means mostly below about 43%; further: 0% is about no effect
LmPK inhibitor – inhibitors of Leishmania mexicana pyruvate kinase | Potency, µM (highest dose often 57.5 µM), for inactives: at the top dose activity change, negative = inhibition, hits mostly inhibitors | Q27686 | hit rate 0.37% among 290,000 | purified LmPK, Kinase-Glo ATP luminescence, 1 h; further: potency means the concentration at half of the fitted maximal effect; on the % scale 0 is the no-effect control and ±100 the full control effect
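Pyruvate kinase activity monitored as ATP production (luciferase luminescence). Conditions: 0.1 nM enzyme, 0.5 mM PEP, 0.1 mM ADP, 1 h, RT; normalized against uninhibited and no-enzyme wells.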
* hit, by the source's call; ? = inconclusive; . = no result shown; ! = not active in a repeat; [ ] = dose if it differs, or a comment. Only a selection was taken, and hits are over-represented in it overall. Unless noted, the call rests on the fitted dose curve; in most records, active means well fitted curve in the direction sought with a large enough effect; inconclusive means small, poorly fitted or top-dose-only effect, or another doubt; inactive means no such curve, though single readings can be large; an effect the other way counts as inactive or inconclusive.

SMILES	Tb PYK inh	Sm TGR inh	FBPA Giardia inh	CHX counter	Shiga toxin inh	LmPK inhibitor
Cc1ccc(S(=O)(=O)N2CCC(C(=O)O)CC2)cc1	-5.8%	-5.3%	13.4%	15.3	29.3	-3.4%
Cc1nc(Nc2ccccc2)c2oc3ccc(Cl)cc3c2n1	4.1%	-5.1%	6.5%	18.3*	43.1*	-0.1%
O=C(Nc1nccs1)c1cc2c(s1)CCCCC2	-22.0%	-14.0%	-11.8%	3.9	15.2	14.1µM*
O=C(Cc1c(F)cccc1Cl)Nc1ccncc1	3.0%	-10.1%	4.1%	-1.8	-4.8	-0.4%
O=C(NC1=NCCS1)c1ccc(Br)s1	1.5%	-24.5%	-2.1%	40.0	57.2	-7.0%
CCCCNC(=O)C1CC(c2cccc(F)c2)=NO1 (stereo not drawn)	1.8%	24.5%	7.9%	33.4*	57.5*	-5.6%
CC(=O)c1cccc(NC(=S)NNC(=O)c2ccco2)c1	-4.3%	.	6.5%	20.9*	32.6	1.5%
O=[N+]([O-])c1ccc(-c2nc3ccc([N+](=O)[O-])cc3[nH]2)cc1	-1.3%	-0.1%	-18.9%	40.0*	96.1	3.5%
Cc1ccc(C2(C)NC(=O)N(CC(=O)Nc3cc(S(=O)(=O)N(C)C)ccc3C)C2=O)cc1 (stereo not drawn)	1.0%	-8.3%	12.7%	-1.8	-14.6	-2.5%
Cc1ccc(C(=O)Sc2cccccc2=O)cc1	0.9%	?	17.2%	77.8*	134.9*	-12.4%
O=c1cnc2cncnc2n1Cc1ccc(F)cc1	.	.	3.1%	.	.	.
Cc1nn(CCC(=O)Nc2cc(F)ccc2F)c(=O)c2nn(-c3ccccc3)c(C)c12	3.1%	-0.3%	.	.	.	.
O=C(CCl)N1c2ccccc2OCC1c1ccccc1 (stereo not drawn)	0.8%	3.16µM*	?	4.6	13.4	10.3%
COc1ccc(C(=O)NCC(c2ccco2)S(=O)(=O)c2cccs2)cc1 (stereo not drawn)	-0.6%	8.91µM*	.	.	.	.
COc1cccc(NC(=O)C(C)(C)C)c1	-2.7%	-24.6%	.	.	.	.
COc1cccc(/C=N/Nc2ncnc(N)c2[N+](=O)[O-])c1OC	-2.1%	-10.7%	-6.2%	34.9*	72.7*	-23.2%
Cc1ccc(C(=O)c2ccccc2C(=O)Nc2ccccc2)cc1	-4.8%	0.0%	.	.	.	.
Cc1ccc(C)c(Nc2ncnc3onc(C)c23)c1	3.9%	-1.0%	.	.	.	.
O=C(CSc1nnc2ccc3ccccc3n12)N1CCOCC1	5.0%	1.7%	-5.5%	63.3*	31.8*	-4.2%
COC(=O)c1ccc(C(=O)NC(=S)Nc2ccc3nc(SC)sc3c2)cc1	-8.9%	1.6%	2.0%	10.6*	11.4	-2.6%
Cc1cccc(-n2ncc3c(NCCc4ccc(S(N)(=O)=O)cc4)ncnc32)c1	-0.1%	9.6%	-7.5%	1.0	-6.3	5.0%
O=C(Nc1nc(=O)c2ccccc2s1)c1ccc(Cl)cc1	0.1%	-1.9%	?	19.5*	33.9	-3.2%
COc1ccc(NC(=O)CSc2nc(-c3cccs3)cc(C(F)(F)F)n2)cc1OC	1.1%	5.5%	.	.	.	.
O=C(Nc1nccs1)c1ccc(Cl)s1	-2.5%	-27.4%	-6.3%	19.5*	67.5	6.4%
COc1ccc2oc(=O)c(C(=O)N3CCN(c4ccccc4)CC3)cc2c1	-5.5%	-5.5%	-0.7%	19.2*	78.0	1.9%
SMILES	Tb PYK inh	Sm TGR inh	FBPA Giardia inh	CHX counter	Shiga toxin inh	LmPK inhibitor
Cc1cn2c(=O)cc(COC(=O)c3cccc(NC(=O)C(C)Oc4ccccc4)c3)nc2s1 (stereo not drawn)	-3.9%	-9.2%	.	.	.	.
COc1cccc(CN2C(=O)c3ccccc3Sc3ccc(C(=O)NCCc4ccc(Cl)cc4)cc32)c1	5.0%	6.1%	.	1.3	-4.5	.
CCOC(=O)c1cc(-c2ccc(OC)cc2OC)nn1-c1ccc(C(=O)O)cc1	0.6%	4.7%	0.0%	20.6*	5.2	-0.5%
CCN(CC)S(=O)(=O)c1cc(NC(=O)Cn2ncc(Cl)c(Cl)c2=O)ccc1C	0.1%	0.562µM*	0.9%	32.0*	-12.0	-0.1%
O=C(COC(=O)c1ccccc1Nc1ccc(SC(F)F)cc1)NC1CC1	4.2%	-1.3%	-1.6%	72.9*	75.0*	-20.1%
CC(=O)Oc1ccccc1/C=C/c1ccc2ccccc2[n+]1C	-7.2%	0.0%	-10.0%	42.8*	107.4*	-1.8%
O=S(=O)(Nc1cccc2ccccc12)c1cccc2ccccc12	.	.	.	-5.0	4.4	.
Cc1cc(NC(=O)COC(=O)c2n[nH]c3ccccc23)no1	-1.6%	11.0%	-3.1%	19.6*	31.3	-2.6%
OCCOCCNc1ncnc2c1cnn2-c1ccccc1	5.0%	2.6%	-5.4%	-2.4	-12.5	-0.1%
COc1cc(NS(=O)(=O)c2ccc(NC(=S)NC(=O)c3ccc(F)cc3)cc2)nc(OC)n1	-4.8%	31.6µM*	-19.6%	-2.1	2.3	4.5%
CCCCOC(=O)NC(NCC(O)c1ccccc1)(C(F)(F)F)C(F)(F)F (stereo not drawn)	3.1%	-4.4%	-5.1%	-2.4	-19.8	1.2%
O=C(Nc1ccccc1F)c1nc(S(=O)(=O)Cc2ccccc2F)ncc1Cl	8.3%	2.82µM*	.	.	.	.
CCNc1nc(N)nc(Oc2ccc(C(=O)OC)cc2)n1	-12.6%	-5.2%	7.7%	26.2*	73.6*	-13.3%
COc1ccc(C(=O)Nc2ccc(Cl)cc2C(=O)NCc2ccco2)cc1OC	-0.6%	-24.4%	-8.0%	42.5*	54.6*	-1.1%
CSc1nc2sc3c(c2c(=O)n1-c1ccc(F)c(Cl)c1)CCN(C(C)=O)C3	1.8%	-0.4%	.	.	.	.
O=C(c1ccccc1)n1ccc2ccccc21	-1.3%	-9.1%	-3.8%	31.3*	136.6*	-1.3%
COc1ccc(NC(=O)CSc2nc(-c3cccc(C)c3)[nH]c2-c2ccccc2)cc1OC	-16.3%	?	.	.	.	.
COc1cccc2cc(C(=O)Nc3ccc(F)cc3)c(=Nc3ccc(C(=O)O)cc3)oc12	2.6%	0.4%	5.8%	51.0*	76.1*	-0.5%
O=C(Nc1ccccc1C(=O)NCc1ccco1)Nc1cccc2ccccc12	-2.4%	-17.6%	-5.3%	10.0	36.2	3.4%
Cc1cccc(C(=O)Nc2ccc(O)cc2)c1	2.1%	0.0%	-13.7%	30.1*	37.3	-22.1%
COC(=O)[C@@]1(Cc2ccc(F)cc2)[C@H]2c3cc(C(=O)N4CCCC4)n(CCc4ccc(OC)c(Br)c4)c3C[C@H]2CN1C(=O)c1ccccc1	1.6%	.	-8.4%	.	.	.
COc1cccc(NC(=O)c2cc(-c3ccc(OC)cc3OC)nc3ccccc23)c1	-17.0%	.	.	.	.	.
Cc1ccc(NC(=O)NC(=O)N(c2ccccc2)S(C)(=O)=O)cc1	-9.2%	9.0%	4.3%	26.8*	50.1*	-1.1%
CCc1c(C)c(C#N)c2nc3ccccc3n2c1-n1nc(C)cc1C	-1.2%	0.5%	-0.1%	0.6	-4.9	0.2%
COc1ccc(S(=O)(=O)N(C)CC(=O)NCc2ccco2)cc1Cl	-2.7%	3.0%	-4.6%	-2.7	-5.9	0.4%
S=C(NCC1CCCO1)N1CCN(c2ccccc2)CC1 (stereo not drawn)	2.5%	-2.2%	5.7%	-3.0	-4.7	-10.2%
